The text below walks through data of publication PMC7862700, “An all-to-all approach to the identification of sequence-specific readers for epigenetic DNA modifications on cytosine”.

Assay in all cases: DAPPL (digital affinity profiling via proximity ligation, sequencing); 10 mM Tris-HCl pH 7.5, 50 mM NaCl, 1 mM DTT, 4% glycerol, room temperature, 30 min; GST-TFs on glutathione beads, 16-mer random dsDNA library, 0.1% formaldehyde crosslink after washing; high values mean tight binding
What all share (conditions): protein: recombinant; tags: N-terminal GST; dsDNA, one strand shown

Test [1] addresses T1, ERF (Homo sapiens, UniProt P50548 1-548).
T1 sequence: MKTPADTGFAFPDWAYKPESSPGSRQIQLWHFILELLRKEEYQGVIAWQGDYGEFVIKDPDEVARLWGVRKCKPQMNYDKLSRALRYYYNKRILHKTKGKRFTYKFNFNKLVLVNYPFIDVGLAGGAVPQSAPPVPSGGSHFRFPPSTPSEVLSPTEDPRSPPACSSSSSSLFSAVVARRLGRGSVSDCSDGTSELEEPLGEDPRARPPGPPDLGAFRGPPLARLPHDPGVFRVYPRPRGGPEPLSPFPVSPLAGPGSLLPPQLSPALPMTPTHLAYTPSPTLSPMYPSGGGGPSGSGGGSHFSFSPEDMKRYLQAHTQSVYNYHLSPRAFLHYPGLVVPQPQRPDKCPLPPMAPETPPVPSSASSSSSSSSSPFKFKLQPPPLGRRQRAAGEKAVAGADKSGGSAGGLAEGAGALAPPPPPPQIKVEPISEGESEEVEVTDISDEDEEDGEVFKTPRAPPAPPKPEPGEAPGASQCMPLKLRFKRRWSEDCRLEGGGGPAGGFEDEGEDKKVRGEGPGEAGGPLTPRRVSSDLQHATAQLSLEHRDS
The method in brief:
(§1)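 Human transcription factors carrying a GST fusion were produced in yeast, bound to glutathione beads, tagged with DNA barcodes and pooled together with a tag-only sample. Each pool was held with 200 nmole of a random double-stranded 16-mer DNA library in Tris/NaCl/DTT/glycerol buffer for 30 min at room temperature, then washed, crosslinked in 0.1% formaldehyde, proximity-ligated with BsaI/T4 ligase (1 h, 37 °C), PCR-amplified and sequenced on an Illumina NextSeq500. Binding signal is the read frequency of each hexamer for a given factor divided by its frequency in the tag-only sample.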

The target in test [2] is T2, ETV3L (Homo sapiens, UniProt Q6ZN32 1-361).
T2 sequence: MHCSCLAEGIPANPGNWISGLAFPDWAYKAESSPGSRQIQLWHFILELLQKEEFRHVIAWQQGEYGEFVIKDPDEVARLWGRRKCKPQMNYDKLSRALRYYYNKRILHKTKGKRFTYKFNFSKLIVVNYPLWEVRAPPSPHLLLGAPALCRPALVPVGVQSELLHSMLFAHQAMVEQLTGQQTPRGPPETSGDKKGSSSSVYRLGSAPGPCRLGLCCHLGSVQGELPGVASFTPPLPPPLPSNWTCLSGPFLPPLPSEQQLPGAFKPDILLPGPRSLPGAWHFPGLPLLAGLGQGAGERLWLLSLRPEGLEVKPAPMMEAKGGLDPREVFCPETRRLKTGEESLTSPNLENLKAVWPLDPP
In outline:
as §1

Test [3] concerns the target T3, ETS2 (Homo sapiens, UniProt P15036 1-469).
T3 sequence: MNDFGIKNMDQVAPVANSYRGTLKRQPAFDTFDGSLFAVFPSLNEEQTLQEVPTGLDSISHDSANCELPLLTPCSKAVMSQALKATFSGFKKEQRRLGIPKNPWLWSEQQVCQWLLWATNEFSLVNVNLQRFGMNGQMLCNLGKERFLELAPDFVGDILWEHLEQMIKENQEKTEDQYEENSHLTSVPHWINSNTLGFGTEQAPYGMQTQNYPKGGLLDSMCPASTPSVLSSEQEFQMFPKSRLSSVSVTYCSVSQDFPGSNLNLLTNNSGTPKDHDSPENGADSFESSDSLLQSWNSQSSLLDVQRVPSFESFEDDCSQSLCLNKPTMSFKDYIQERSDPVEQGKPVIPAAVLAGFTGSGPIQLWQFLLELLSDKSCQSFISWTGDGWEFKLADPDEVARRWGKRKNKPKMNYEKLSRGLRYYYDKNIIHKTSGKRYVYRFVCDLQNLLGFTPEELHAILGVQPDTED
In outline: as §1

The target of test [4] is T4, SPDEF (Homo sapiens, UniProt O95238 1-335).
T4 sequence: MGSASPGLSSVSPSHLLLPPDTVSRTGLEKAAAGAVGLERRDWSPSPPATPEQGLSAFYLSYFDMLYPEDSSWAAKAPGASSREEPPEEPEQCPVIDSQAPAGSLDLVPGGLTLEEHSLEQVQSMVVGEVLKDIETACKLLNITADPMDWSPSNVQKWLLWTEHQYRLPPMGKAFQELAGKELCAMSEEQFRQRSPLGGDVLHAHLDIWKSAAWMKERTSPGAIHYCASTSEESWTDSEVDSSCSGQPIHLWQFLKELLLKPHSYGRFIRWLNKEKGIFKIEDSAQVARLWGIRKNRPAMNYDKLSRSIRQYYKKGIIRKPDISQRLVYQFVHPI
In outline:
as §1

Test [5] deals with T5, ETV7 (Homo sapiens, UniProt Q9Y603 1-341).
T5 sequence: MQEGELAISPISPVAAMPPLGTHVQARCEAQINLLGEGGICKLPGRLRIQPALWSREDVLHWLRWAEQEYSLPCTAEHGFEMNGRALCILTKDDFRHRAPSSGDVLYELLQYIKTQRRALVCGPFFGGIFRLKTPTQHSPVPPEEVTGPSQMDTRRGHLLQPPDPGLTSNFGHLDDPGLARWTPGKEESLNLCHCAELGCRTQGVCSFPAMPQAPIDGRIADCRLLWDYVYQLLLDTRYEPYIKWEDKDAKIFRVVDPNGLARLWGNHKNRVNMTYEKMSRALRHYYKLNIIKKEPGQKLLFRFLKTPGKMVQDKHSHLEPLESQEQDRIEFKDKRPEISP
In outline:
as §1

For test [6], the target named is T6, ELF5 (Homo sapiens, UniProt Q9UKW6-2 1-255).
T6 sequence: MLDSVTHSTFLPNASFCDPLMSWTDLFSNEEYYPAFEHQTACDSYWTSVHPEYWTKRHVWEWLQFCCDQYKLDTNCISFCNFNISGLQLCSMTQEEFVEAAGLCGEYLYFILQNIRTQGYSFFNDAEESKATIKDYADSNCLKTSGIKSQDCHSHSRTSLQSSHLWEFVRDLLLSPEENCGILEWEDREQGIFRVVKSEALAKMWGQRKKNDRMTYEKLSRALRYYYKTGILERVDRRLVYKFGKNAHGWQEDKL
In outline:
as §1

Test [7] has as its target T7, ETV3 (Homo sapiens, UniProt P41162-2 1-143).
T7 sequence: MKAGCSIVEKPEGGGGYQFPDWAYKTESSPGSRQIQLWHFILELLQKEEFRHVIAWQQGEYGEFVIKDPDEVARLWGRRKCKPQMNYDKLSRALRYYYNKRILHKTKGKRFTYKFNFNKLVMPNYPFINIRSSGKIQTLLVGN
In outline:
as §1

Test [8] deals with ETV6 (Homo sapiens, UniProt P41212 1-452). In outline: as §1
Chain of ETV6 (P41212 whole entry): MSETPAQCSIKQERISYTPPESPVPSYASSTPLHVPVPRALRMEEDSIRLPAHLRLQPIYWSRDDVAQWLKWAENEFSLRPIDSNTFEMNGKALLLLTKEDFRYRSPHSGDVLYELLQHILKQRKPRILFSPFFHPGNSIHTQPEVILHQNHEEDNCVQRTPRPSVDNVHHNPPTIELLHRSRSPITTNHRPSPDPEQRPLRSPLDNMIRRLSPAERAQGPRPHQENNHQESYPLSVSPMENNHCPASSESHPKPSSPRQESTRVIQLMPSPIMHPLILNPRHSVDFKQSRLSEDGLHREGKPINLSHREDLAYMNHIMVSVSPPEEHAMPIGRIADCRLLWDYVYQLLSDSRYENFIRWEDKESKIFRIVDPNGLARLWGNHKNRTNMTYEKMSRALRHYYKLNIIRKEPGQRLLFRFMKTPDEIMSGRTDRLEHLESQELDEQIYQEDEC

On to TTTAAC, for which the binding signal in test [1] was 1.28 fold enrichment (6-mer frequency, TF over GST control); in test [2] it was 1.17 fold enrichment (6-mer frequency, TF over GST control); in test [3] it was 1.16 fold enrichment (6-mer frequency, TF over GST control); in test [4] it was 1.12 fold enrichment (6-mer frequency, TF over GST control); in test [5], 1.07 fold enrichment (6-mer frequency, TF over GST control); in test [6], 1.11 fold enrichment (6-mer frequency, TF over GST control). The binding signal in test [7] is 1.21 fold enrichment (6-mer frequency, TF over GST control); in test [8] it was 1.19 fold enrichment (6-mer frequency, TF over GST control).

On to TAACAA, for which the binding signal in test [1] was 1.33 fold enrichment (6-mer frequency, TF over GST control); in test [2], 1.18 fold enrichment (6-mer frequency, TF over GST control); in test [3], 1.15 fold enrichment (6-mer frequency, TF over GST control); in test [4], 1.14 fold enrichment (6-mer frequency, TF over GST control); in test [5] it was 1.21 fold enrichment (6-mer frequency, TF over GST control); in test [6], 1.14 fold enrichment (6-mer frequency, TF over GST control). Also, the binding signal in test [7] is 1.19 fold enrichment (6-mer frequency, TF over GST control); in test [8] it was 1.15 fold enrichment (6-mer frequency, TF over GST control).

TCGACA: the binding signal was 1.35 fold enrichment (6-mer frequency, TF over GST control) in test [1]; 1.3 fold enrichment (6-mer frequency, TF over GST control) in test [2]; 1.31 fold enrichment (6-mer frequency, TF over GST control) in test [3]; 1.23 fold enrichment (6-mer frequency, TF over GST control) in test [4]; 1.39 fold enrichment (6-mer frequency, TF over GST control) in test [5]; 1.27 fold enrichment (6-mer frequency, TF over GST control) in test [6]. The binding signal was 1.4 fold enrichment (6-mer frequency, TF over GST control) in test [7] and 1.42 fold enrichment (6-mer frequency, TF over GST control) in test [8].

On to CTTTCC, for which the binding signal was 1.82 fold enrichment (6-mer frequency, TF over GST control) in test [1]; 1.76 fold enrichment (6-mer frequency, TF over GST control) in test [2]; 2.1 fold enrichment (6-mer frequency, TF over GST control) in test [3]; 1.96 fold enrichment (6-mer frequency, TF over GST control) in test [4]; 1.64 fold enrichment (6-mer frequency, TF over GST control) in test [5]; 2.39 fold enrichment (6-mer frequency, TF over GST control) in test [6]. Moreover, the binding signal was 2.12 fold enrichment (6-mer frequency, TF over GST control) in test [7] and 2.07 fold enrichment (6-mer frequency, TF over GST control) in test [8].

Take TTCGAC: the binding signal in test [1] was 1.43 fold enrichment (6-mer frequency, TF over GST control); in test [2], 1.39 fold enrichment (6-mer frequency, TF over GST control); in test [3] it was 1.42 fold enrichment (6-mer frequency, TF over GST control); in test [4], 1.36 fold enrichment (6-mer frequency, TF over GST control); in test [5] it was 1.37 fold enrichment (6-mer frequency, TF over GST control); in test [6], 1.36 fold enrichment (6-mer frequency, TF over GST control). In addition, the binding signal in test [7] is 1.45 fold enrichment (6-mer frequency, TF over GST control); in test [8] it was 1.3 fold enrichment (6-mer frequency, TF over GST control).

With TAAATG, the binding signal in test [1] is 1.24 fold enrichment (6-mer frequency, TF over GST control); in test [2], 1.39 fold enrichment (6-mer frequency, TF over GST control); in test [3] it was 1.38 fold enrichment (6-mer frequency, TF over GST control); in test [4], 1.35 fold enrichment (6-mer frequency, TF over GST control); in test [5], 1.31 fold enrichment (6-mer frequency, TF over GST control); in test [6] it was 1.16 fold enrichment (6-mer frequency, TF over GST control). The binding signal in test [7] is 1.31 fold enrichment (6-mer frequency, TF over GST control); in test [8], 1.31 fold enrichment (6-mer frequency, TF over GST control).

With TAATCA, the binding signal in test [1] was 1.09 fold enrichment (6-mer frequency, TF over GST control); in test [2], 1.12 fold enrichment (6-mer frequency, TF over GST control); in test [3], 1.14 fold enrichment (6-mer frequency, TF over GST control); in test [4], 1.11 fold enrichment (6-mer frequency, TF over GST control); in test [5] it was 1.1 fold enrichment (6-mer frequency, TF over GST control); in test [6] it was 1.08 fold enrichment (6-mer frequency, TF over GST control). For the same sequence, the binding signal in test [7] was 1.15 fold enrichment (6-mer frequency, TF over GST control); in test [8] it was 1.18 fold enrichment (6-mer frequency, TF over GST control).
